Where “and” joins values, the source holds several entries; their conditions need not be identical. Equal entries are not always repeated. The whole screen tested about 5,500 compounds, of which about 2,000 (36%) were called active. Not shown: some 18% with an inconclusive outcome. Cut-off read from the data, not from the text of the source: active = normalized growth mostly below about 0.91 (no sharp cut-off); inconclusive = no clear call, values can overlap the other calls; inactive = mostly above about 0.92. The list shows a part of the results.
Assay: chemical genetic growth profiling, strain panel (AID 1159580);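 note: tested at 20 µM; growth read once vehicle control cultures reached saturation at 30 °C; 1 = growth at the plate median or of vehicle wells; lower values mean less growth of the strain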
Settings: S. cerevisiae deletion strains, growth OD

Measured: normalized growth

COc1cc(Cc2cnc(N)nc2N)cc(OC)c1OC
inactive: locus YAL013W, strain DEP1, stronger effect = lower value 1 and 1.03 | locus YAL021C, strain ccr4, stronger effect = lower value 1.02 | locus YAL026C, strain drs2, stronger effect = lower value 1.01 | locus YAL030W, strain snc1, stronger effect = lower value 1.01 | locus YAL040C, strain CLN3, stronger effect = lower value 0.987 | locus YBL061C, strain skt5, stronger effect = lower value 1.01 | locus YBR009C, strain hhf1, stronger effect = lower value 1.01 | locus YBR021W, strain FUR4, stronger effect = lower value 0.977 | locus YBR023C, strain chs3, stronger effect = lower value 1.01 | locus YBR171W, strain sec66, stronger effect = lower value 1.02 | locus YBR229C, strain ROT2, stronger effect = lower value 0.998 | locus YBR231C, strain swc5, stronger effect = lower value 1.01 | locus YBR279W, strain paf1, stronger effect = lower value 1.02 | locus YCL011C, strain gbp2, stronger effect = lower value 1.02 | locus YCL016C, strain dcc1, stronger effect = lower value 1.02 | locus YCL029C, strain bik1, stronger effect = lower value 0.982 | locus YCL061C, strain MRC1 (second series), stronger effect = lower value 0.992 | locus YCL069W, strain vba3, stronger effect = lower value 1.02 | locus YCR088W, strain abp1, stronger effect = lower value 1.02 | locus YDL005C, strain med2, stronger effect = lower value 1.02 | locus YDL035C, strain GPR1, stronger effect = lower value 1.03 | locus YDL040C, strain nat1, stronger effect = lower value 1.01 | locus YDL074C, strain BRE1, stronger effect = lower value 0.993 | locus YDL101C, strain DUN1, stronger effect = lower value 0.99 | locus YDL134C, strain PPH21, stronger effect = lower value 0.986 | locus YDL185W, strain tfp1, stronger effect = lower value 0.987 | locus YDL192W, strain arf1, stronger effect = lower value 0.99 | locus YDR001C, strain nth1, stronger effect = lower value 1.01 | locus YDR069C, strain doa4, stronger effect = lower value 1.03 | locus YDR101C, strain arx1, stronger effect = lower value 0.986 | locus YDR137W, strain rgp1, stronger effect = lower value 1.02 | locus YDR150W, strain NUM1, stronger effect = lower value 1 | locus YDR159W, strain sac3, stronger effect = lower value 0.977 | locus YDR162C, strain NBP2, stronger effect = lower value 1 | locus YDR195W, strain ref2 1 | locus YDR297W, strain sur2, stronger effect = lower value 1.01 | locus YDR318W, strain mcm21, stronger effect = lower value 0.99 | locus YDR334W, strain swr1, stronger effect = lower value 1.02 | locus YDR335W, strain msn5, stronger effect = lower value 1.02 | locus YDR363W, strain ESC2, stronger effect = lower value 0.991 | locus YDR388W, stronger effect = lower value 0.987 | locus YDR392W, strain spt3, stronger effect = lower value 0.984 | locus YDR502C, strain sam2, stronger effect = lower value 0.998 | locus YEL003W, strain gim4, stronger effect = lower value 1.02 | locus YEL037C, strain rad23, stronger effect = lower value 1.01 | locus YEL061C, strain CIN8 (second series), stronger effect = lower value 1.01 | locus YEL061C, strain CIN8, stronger effect = lower value 0.997 | locus YER002W, strain NOP16, stronger effect = lower value 0.968 | locus YER015W, strain faa2, stronger effect = lower value 1.02 | locus YER016W, strain bim1, stronger effect = lower value 1.01 | locus YER110C, stronger effect = lower value 0.988 | locus YER111C, strain swi4, stronger effect = lower value 1.03 | locus YER155C, strain BEM2 (second series), stronger effect = lower value 0.991 | locus YER155C, strain BEM2, stronger effect = lower value 0.989 | locus YER167W, strain BCK2, stronger effect = lower value 1.01 | locus YFR010W, strain ubp6, stronger effect = lower value 1.01 | locus YGL078C, strain dbp3, stronger effect = lower value 0.992 | locus YGL086W, strain mad1, stronger effect = lower value 1.01 | locus YGL167C, strain pmr1, stronger effect = lower value 1.02 | locus YGL173C, strain kem1, stronger effect = lower value 1.02 | locus YGL227W, strain vid30, stronger effect = lower value 1.01 | locus YGL240W, strain doc1, stronger effect = lower value 1.01 | locus YGL248W, strain PDE1, stronger effect = lower value 1 | locus YGL253W, strain hxk2, stronger effect = lower value 1.01 | locus YGR078C, strain PAC10, stronger effect = lower value 1.01 | locus YGR135W, strain pre9, stronger effect = lower value 0.985 | locus YGR229C, strain SMI1, stronger effect = lower value 1.04 | locus YGR252W, strain gcn5, stronger effect = lower value 1.07 | locus YHR013C, strain ard1, stronger effect = lower value 1.01 | locus YHR027C, strain rpn1, stronger effect = lower value 1.01 | locus YHR030C, strain SLT2, stronger effect = lower value 0.999 and 0.966 | locus YHR079C, strain IRE1 (second series), stronger effect = lower value 0.988 | locus YHR079C, strain IRE1, stronger effect = lower value 0.979 | locus YHR094C, strain hxt1, stronger effect = lower value 0.993 | locus YHR129C, strain ARP1, stronger effect = lower value 0.991 | locus YHR142W, strain chs7, stronger effect = lower value 1.03 | locus YHR200W, strain rpn10, stronger effect = lower value 0.989 | locus YIL066C, strain RNR3, stronger effect = lower value 1 | locus YIL073C, strain SPO22, stronger effect = lower value 0.995 | locus YIL125W, strain kgd1, stronger effect = lower value 1 | locus YIR030C, strain dcg1, stronger effect = lower value 0.991 | locus YJL092W, strain hpr5, stronger effect = lower value 1 | locus YJL095W, strain BCK1 (second series), stronger effect = lower value 1.01 | locus YJL095W, strain BCK1, stronger effect = lower value 0.988 and 0.98 | locus YJL115W, strain asf1, stronger effect = lower value 1.02 | locus YJL129C, strain trk1, stronger effect = lower value 1.01 | locus YJL134W, strain LCB3, stronger effect = lower value 0.999 | locus YJL154C, strain vps35, stronger effect = lower value 1.03 | locus YJL164C, strain tpk1, stronger effect = lower value 1.01 | locus YJL166W, strain qcr8, stronger effect = lower value 0.993 | locus YJL168C, strain set2, stronger effect = lower value 0.993 | locus YJL187C, strain SWE1 (second series), stronger effect = lower value 0.993 | locus YJL187C, strain SWE1, stronger effect = lower value 1.02 | locus YJR043C, strain POL32, stronger effect = lower value 1 | locus YJR066W, strain TOR1, stronger effect = lower value 0.929

Reference: PubChem BioAssay AID1159580 (chemical genetic matrix, 2015)
